Experimental data from ChEMBL document CHEMBL4888484, “Replenishing the malaria drug discovery pipeline: Screening and hit evaluation of the MMV Hit Generation Library 1 (HGL1) against asexual blood stage Plasmodium falciparum ,using a nano luciferase reporter read-out” (2022).
Out of some 4,800 compounds screened, about 420 (8.8%) showed an effect of 50% or more. The list comes from a sample in which strong results are over-represented; it also holds similar structures and randomly drawn compounds.

These molecules were tested on Plasmodium falciparum (assay: Confirmatory screen in NF54 nanoGlo assay, in single point, at 2uM, 72h). Conditions: timepoint 72 hour.
Type: functional, Erythrocyte

Structure (SMILES)	% Inhibition
CCOC(=O)C1CCC(CN(Cc2ccc(OC)cc2)S(=O)(=O)c2cc(C(=O)Nc3ccc(OCC)cc3)ccc2F)CC1 (centres undefined)	50%
CC1=C(C(=O)Nc2cccc(Cl)c2)[C@H](c2csnn2)NC(=O)N1	-20%
Cc1ccccc1C(=O)NCC(=O)NCCc1c[nH]c2ccccc12	-7%
O=C(CN1C[C@@H](c2ccccc2)Oc2ccccc2C1=O)Nc1ccccc1	-16%
CNCCc1c(-c2ccccc2)[nH]n(-c2ccccc2)c1=O	63%
CC(=O)Nn1ccc2nc(N3CCOCC3)ncc2c1=O	-7%
CCOc1cc(N2CCOCC2)c(OCC)cc1NC(=O)c1ccc(C)c(NC(=O)c2ccco2)c1	22%
Cc1ccc(C(=O)N[C@@H](C)CCc2ccccc2)cc1S(=O)(=O)N1CCN(C)CC1	-20%
CCNC(=O)N1CCCC[C@@]1(C)c1noc(-c2ccc(F)cc2)n1	5%
Cc1cc(NC(=O)c2cccc(S(=O)(=O)NC3CC3)c2)no1	-8%
COc1ccc(-c2cc(C[C@H]3CNCC[C@H]3CC(=O)Nc3ccccc3)no2)cc1	-7%
N#Cc1nc2c(C#N)c(N)n(CCc3ccccc3)c2nc1C#N	87%
Brc1cncnc1NC1CC1	2%
COc1nc(-c2cccc(C(=O)NCC3CCOCC3)c2)ncc1F	66%
CCOCCCNC/C=C/c1ccccc1	-5%
Oc1ccccc1CNc1cccc2cccnc12	98%
Cc1cc(C(=O)NCCCN2CCCC2=O)nn1C(F)F	-13%
Cn1cc(-c2ccc(Cl)cc2)c2ncn(CC(=O)Nc3cccc(Cl)c3)c(=O)c21	-5%
CCOC1CC2(CCN(Cc3cc(Cl)c(OC)cc3Cl)C2)C1 (centres undefined)	1%
CCC(C)C(NC(=O)c1ccccc1NC(=O)c1ccco1)C(=O)N1CCCCCC1 (centres undefined)	-9%
COC(=O)C1=C(C(=O)OC)SC(=C2C(=S)C(C)(C)N(C(=O)c3cccnc3)c3c(C)cc(C)cc32)S1	4%
CC(C)(C)CC(=O)NC[C@H]1OC[C@@H](NC2CCCC2)[C@@H]1O	3%
N#Cc1ccc(N2CCN3C(=O)NCC3C2)nc1N1CCN2C(=O)NCC2C1 (centres undefined)	-12%
C[C@@]1(C(=O)NCc2ccccc2)Cn2nc(-c3ccccc3)cc2C(=O)N1c1ccc2c(c1)OCCO2	58%
O=C(COc1ccccc1Cl)Nc1ccc(C2(c3ccc(NC(=O)COc4ccccc4Cl)cc3)c3ccccc3-c3ccccc32)cc1	0%
OC(CNC1CCCNc2ccccc21)c1ccc(Cl)s1 (centres undefined)	58%

Structure (SMILES)	% Inhibition
Cc1ccc(NS(=O)(=O)c2ccc(NC(=O)Cc3ccccc3)cc2)cc1C	2%
O=C(Cn1cnc2ccc(Cl)cc2c1=O)NCc1ccc2c(c1)OCO2	-5%
CNc1nc(C)cc(C(=O)Nc2ccc(Cl)cc2NC(C)=O)n1	2%
Cc1c(C(=O)NC[C@](C)(O)c2ccc(F)cc2F)cnn1C	7%
COc1ccc(NC(=O)[C@@H](C)C2CCOCC2)cc1	-6%
CC1CCN(C(=O)Cc2csc(NC(=O)c3cccc(O)c3)n2)CC(C)C1 (centres undefined)	-10%
COc1ccc(CNC(=O)Cn2c(=O)n(Cc3cccc(OC)c3)c(=O)c3sccc32)cc1	1%
CC(C)[C@@H]1CN(C(=O)c2ccncc2)c2ccccc2N1	-7%
Cc1cc(=O)[nH]c(N2CCCCCC2)n1	-2%
O=S(=O)(c1ccc(F)cc1)n1ccc(-c2cccc(OCc3ccc(Cl)cc3Cl)c2)n1	-4%
COc1ccc(CC2C(O)C(Cc3ccc(OC)cc3)C3CCC2N3C)cc1 (centres undefined)	7%
CN1CCC2C(CCN2C(=O)Nc2ccc(Cl)c(C(F)(F)F)c2)C1 (centres undefined)	2%
COc1ccccc1N1CCN(Cc2nc3ccccc3c(=O)n2-c2ccc(F)cc2)CC1	6%
Cc1nnc(-c2ccc3ccn(CC(=O)Nc4ccc(F)c(Cl)c4)c3c2)o1	78%
O=C(NCc1ccccc1OC1CCC1)N(CCO)C1CC1	-2%
CCOC(=O)c1cc(-c2ccccc2)n(NC(=O)COc2ccc(Cl)cc2)c1C	-11%
COc1ccc(CCc2nnc3n2CCOC3)cc1	-4%
CC(C)c1nc(CN(C)[C@@H](C)C(=O)Nc2nccs2)cs1	22%
Cc1c(C2CC2)n[nH]c1NC(=O)C1CC1c1ccccc1 (centres undefined)	-1%
Clc1ccc(C[n+]2ccc(-c3nc4ccccc4o3)cc2)c(Cl)c1	58%
CCS(=O)(=O)N1CCN(c2c(C)n(-c3ccccc3)c(=O)n(C)c2=O)CC1	2%
COc1ccc(CCc2nc(NC(=O)c3[nH]nc4c3CCC4)n[nH]2)cc1	-1%
COCCc1cc(NC(=O)Nc2sc(-c3ccccc3)nc2C)n(C)n1	14%
Cc1c(-c2nn(-c3ccccc3)c(-c3cnn(C)c3C)c2Cl)cnn1C	-4%
COc1cccc(CNC(C)(C)C)c1OCC(=O)NC(C)(C)C	-5%
O=C(CCC(=O)c1ccc(F)cc1F)NS(=O)(=O)c1cccnc1	-4%

Structure (SMILES)	% Inhibition
COc1ccc([C@H](CNC(=O)c2ccccc2)N2CCC(c3ccccc3)=N2)cc1	-3%
CC(C)c1nc(O)cc(CN2CCCCC2)n1	-8%
Cc1ccc(CNC2CCN(C)CC2)c(OCc2ccco2)c1	-3%
COc1ccccc1[C@H]1CC(O)=Nc2c1ncn2-c1cc(F)ccc1F	-3%
Cc1cc(S(=O)(=O)NC(=O)c2ccnc(C3CCCC3)n2)c(C)s1	-2%
O=C(c1cc(-c2ccccc2)n[nH]1)N1CCC(N2CCc3sccc3C2)CC1	21%
FC(F)Oc1ccc(-c2c[n+](-c3cccc(C(F)(F)F)c3)c3n2CCCCC3)cc1	44%
CC(C)(C)CCS(=O)(=O)N1CCC[C@H]1C1CCCCC1	0%
COC1CCCCC1NC(=O)c1ccc(-c2noc(C(F)(F)F)n2)cc1 (centres undefined)	-1%
Cn1c(-c2ccc(Br)cc2)cn2cc(-c3ccc(Cl)cc3)nc12	-5%
COc1ccc(C(=O)N(C(=O)c2ccc(OC)cc2)c2c3c(nc4ccccc24)CCCC3)cc1	72%
Cc1c(C)n(C[C@@H](O)CNC2CCCC2)c2c(Cl)cccc12	-1%
O=C(Cc1c(Cl)cccc1Cl)N1CC[C@]2(CCOC2)C1	-8%
O=C(c1cc(F)c[nH]1)N1CCN(C(=O)c2cc(F)c[nH]2)[C@@H]2CCCC[C@H]21	13%
Cc1ncc(CN(C)[C@@H](C)C(=O)Nc2ccc3c(c2)OC2(CCCCC2)O3)s1	-4%
O=C(NCc1ccco1)[C@H]1CCCN(c2nc3ccccc3n(Cc3ccccc3)c2=O)C1	4%
COc1ccc2oc(-c3ccc(CNC(=O)c4ccc(C)cc4)cc3)nc2c1	-3%
CCOC(=O)c1cn(CC)c2cc(NC3CCCCC3)c(F)cc2c1=O	78%
Nc1nc(C2CC(N)C2)cc(N2CCC(Oc3ccccc3Cl)CC2)n1 (centres undefined)	51%
O=C(c1ccc2c(c1)OCCCO2)N1CCCCC1	-3%
O=C(NCC1CCCCC1O)c1cnn2ccncc12 (centres undefined)	-12%
CCC(=O)N1CCN(c2cc(Nc3ccc(C)cc3)nc(C)n2)CC1	-1%
O=C(NC1CCN(Cc2ccccc2)CC1)c1cn[nH]c1-c1ccccc1	-3%
COc1ccc(C2=NC3(CCN(Cc4ccccc4)CC3)N[C@H](c3cc(Cl)ccc3O)C2)cc1	24%
Cc1ccc(NC(=O)c2c(C)nc3sc(C(=O)NCc4ccccc4)c(N)c3c2-c2ccccc2Cl)c(C)c1	77%
O=C(Cc1ccccc1)Nc1c2c(nc3c1CCC3)CCCC2	3%

Structure (SMILES)	% Inhibition
Brc1cncnc1N1CCC[C@H](c2nnn[nH]2)C1	-15%
CC(C)(C)OC(=O)N1CCC2(CC1)NN=C1C=C(N3CCN(c4ccccc4F)CC3)N=CN12	-8%
CN(C(=O)C(C)(C)Nc1ncc(C(F)(F)F)cc1Cl)c1ccc(Cl)cc1	35%
CCC1=NN2C(=NC(C(=O)O)=C[C@H]2c2ccc(O)cc2)N1	-7%
Cc1ccc(-c2c[n+](-c3ccc(OC(F)F)cc3)c3n2CCCCC3)cc1	67%
COc1ccc(-c2cc(C(=O)N[C@H]3CCN(c4ccc(=O)[nH]n4)C3)c(C)n2C)cc1	69%
CCN(CC)[C@H](CNC(=O)C1=NN(C)C(=O)CC1)Cc1ccccc1	2%
COc1ccc(O)c([C@H]2Nc3ccccc3-n3c(-c4ccc(C)cc4)c4c(=O)n(C)c(=O)n(C)c4c32)c1	25%
CC[n+]1c(/C=C/N(C)c2ccccc2)oc2ccccc21	80%
C[C@H]1CCCN(c2nc3ncn(CC(=O)Nc4ccccc4C(F)(F)F)c(=O)c3s2)C1	-15%
C[C@@](CO)(NC(=O)Nc1cc(-c2ccco2)ccc1F)C1CC1	-4%
Cc1ccc(C(=O)Nc2noc(-c3ccc(C)cc3)c2-c2ccccc2Cl)cc1	-11%
CC(=O)N1CCCN(S(=O)(=O)Cc2ccccc2Cl)CCNC(=O)[C@@H]2CCC[C@@H]21	0%
CC1CCCC(N2C(=O)c3ccccc3C2NCc2ccccc2)C1C (centres undefined)	0%
C[C@H]1CCc2c(cnc3c(C(=O)NC4CC4)cnn23)C1	-8%
CCN1c2cc(C(=O)Nc3ccc(OC)cc3OC)ccc2C(=O)N2CCCC[C@H]21	8%
O=C(NC1=NN2C(=NC(c3ccc(Cl)cc3)=C[C@H]2c2ccc(F)cc2)N1)c1ccc(Cl)cc1	32%
CC(C)n1nccc1NC(=O)c1c[nH]c2ccc(F)cc2c1=O	-1%
COCc1nncn1C1CN(C(=O)Cc2cc(OC)cc(OC)c2)C1	-16%
CC(C)C(NC(=O)COc1ccccc1)C(=O)NCC(c1ccccc1Cl)c1c[nH]c2ccccc12 (centres undefined)	69%
Cc1nn2c(C(F)F)cc(-c3ccc4c(c3)OCO4)nc2c1Cl	-5%
COc1ccc(-c2cn(-c3ccc(OC)cc3)c(N)c2C#N)cc1	-7%
COc1ccccc1CNC(=O)c1nnn(-c2ccc3noc(-c4ccc(Cl)cc4)c3c2)c1C	-1%
Fc1ccc(COc2cccc(CNCCN3CCOCC3)c2)cc1	-8%
Cc1cc(C)n(-c2c(C)[nH]c3ccccc23)n1	-7%
C[C@H](N)c1ccc(Nc2ncc3cc(-c4ccncc4)ccc3n2)cc1	93%
